Measured values published in PubChem BioAssay (EPA / NIEHS).
Active and inactive are the calls of the source. The calls were made as follows: active = hit-call score of the fitted dose curve at least 0.9, where 1 is the maximum; inactive = score below 0.9.

Experiment: ATG_MRE_CIS: Attagene CIS-FACTORIAL HepG2 Assay for human Metal Responsive Element (MRE) (AID 2282954)
Conditions: HepG2 MRE cis-reporter transcription, Attagene multiplex; actives raise or lower the signal
Outline: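 Readout: capillary electrophoresis of 6-FAM-labelled, HpaI-digested RT-PCR reporter products. System: HepG2 cells carrying transient multiplexed cis reporters, dosed 24 h. Analysis: bidirectional fit, DMSO baseline.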

SMILES | AC50 | outcome
CCOP(=S)(OCC)Oc1ccc([N+](=O)[O-])cc1 | 50 µM (active) | 
CC[C@H](C)[C@H]1O[C@]2(C=C[C@@H]1C)C[C@@H]1C[C@@H](C/C=C(\C)[C@@H](O[C@H]3C[C@H](OC)[C@@H](O[C@H]4C[C@H](OC)[C@@H](NC)[C@H](C)O4)[C@H](C)O3)[C@@H](C)/C=C/C=C3\CO[C@@H]4[C@H](O)C(C)=C[C@@H](C(=O)O1)[C@]34O)O2 |  | inactive
CN(C)[C@@H]1C(=O)C(C(N)=O)=C(O)[C@@]2(O)C(=O)C3=C(O)c4c(O)cccc4[C@@](C)(O)[C@H]3[C@H](O)[C@@H]12 |  | inactive
CCNc1nc(Cl)nc(NC(C)(C)C#N)n1 |  | inactive
CC(C)[C@H](C(=O)O[C@H](C#N)c1cccc(Oc2ccccc2)c1)c1ccc(Cl)cc1 |  | inactive
CCOP(=S)(OCC)Oc1ccc2c(C)c(Cl)c(=O)oc2c1 |  | inactive
CSc1nc(NC(C)C)nc(NC(C)C)n1 |  | inactive
COP(=O)(OC)SCn1c(=O)oc2cc(Cl)cnc21 |  | inactive
CN(C)NC(=O)CCC(=O)O |  | inactive
Cc1nn(-c2cc(NS(C)(=O)=O)c(Cl)cc2Cl)c(=O)n1C(F)F |  | inactive
CCCCN(CC)c1c([N+](=O)[O-])cc(C(F)(F)F)cc1[N+](=O)[O-] |  | inactive
CCC(=NOC/C=C/Cl)C1=C(O)CC(C2CCOCC2)CC1=O (configuration not stated) |  | inactive
C[N+]1(C)CCCCC1 |  | inactive
CNC(=O)ON=C(SC)C(=O)N(C)C |  | inactive
COP(=O)(NC(C)=O)SC (configuration not stated) |  | inactive

Experiment: ATG_PBREM_CIS: Attagene CIS-FACTORIAL HepG2 Assay for human Phenobarbital-responsive Enhancer Module (PBREM) (AID 2282955)
Conditions: HepG2 PBREM cis-reporter, Attagene multiplexed transcription; actives raise or lower the signal
Outline: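 Measures endogenous factor action on a phenobarbital-responsive enhancer module. HepG2 transiently carrying cis reporters, 24 h treatment, mRNA read-out by RT-PCR plus capillary electrophoresis.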

SMILES | outcome | AC50
CCOP(=O)(SC(C)CC)N1CCSC1=O (configuration not stated) | inactive | 
CCCCOC(=O)[C@@H](C)Oc1ccc(Oc2ccc(C#N)cc2F)cc1 | inactive | 
CCc1cccc(C)c1N(C(=O)CCl)C(C)COC (configuration not stated) |  | 7.5 µM (active)
COc1cc(OC)nc(Sc2cccc(Cl)c2C(=O)O)n1 | inactive | 
CON=C(C(=O)OC)c1ccccc1CON=C(C)c1cccc(C(F)(F)F)c1 | inactive | 
C#CC(C)(C)NC(=O)c1cc(Cl)cc(Cl)c1 |  | 50 µM (active)
CCC(=O)Nc1ccc(Cl)c(Cl)c1 | inactive | 
CCOP(=S)(OCC)SCCSCC |  | 30.5 µM (active)
CCc1cnc(C2=NC(C)(C(C)C)C(=O)N2)c(C(=O)O)c1 (configuration not stated) | inactive | 
CCOP(=S)(Oc1cnc(C(C)(C)C)nc1)OC(C)C (configuration not stated) |  | 21.2 µM (active)
CCOP(=S)(OCC)OC(Cl)C(Cl)(Cl)Cl (configuration not stated) | inactive | 
CN(C)C(=O)Nc1cccc(C(F)(F)F)c1 | inactive | 
CCCOc1nn(C(=O)NS(=O)(=O)c2ccccc2C(=O)OC)c(=O)n1C | inactive | 
CCOC(=O)COc1cc(-c2nn(C)c(OC(F)F)c2Cl)c(F)cc1Cl | inactive | 
CCOP(=S)(OCC)Oc1ccc([N+](=O)[O-])cc1 | inactive | 
CC[C@H](C)[C@H]1O[C@]2(C=C[C@@H]1C)C[C@@H]1C[C@@H](C/C=C(\C)[C@@H](O[C@H]3C[C@H](OC)[C@@H](O[C@H]4C[C@H](OC)[C@@H](NC)[C@H](C)O4)[C@H](C)O3)[C@@H](C)/C=C/C=C3\CO[C@@H]4[C@H](O)C(C)=C[C@@H](C(=O)O1)[C@]34O)O2 | inactive | 
CCNc1nc(Cl)nc(NC(C)(C)C#N)n1 | inactive | 
CC(C)[C@H](C(=O)O[C@H](C#N)c1cccc(Oc2ccccc2)c1)c1ccc(Cl)cc1 |  | 9.24 µM (active)
CCOP(=S)(OCC)Oc1ccc2c(C)c(Cl)c(=O)oc2c1 | inactive | 
CSc1nc(NC(C)C)nc(NC(C)C)n1 | inactive | 
COP(=O)(OC)SCn1c(=O)oc2cc(Cl)cnc21 | inactive | 
CN(C)NC(=O)CCC(=O)O | inactive | 
CCCCN(CC)c1c([N+](=O)[O-])cc(C(F)(F)F)cc1[N+](=O)[O-] |  | 14.9 µM (active)
CCC(=NOC/C=C/Cl)C1=C(O)CC(C2CCOCC2)CC1=O (configuration not stated) | inactive | 
C[N+]1(C)CCCCC1 | inactive | 
CNC(=O)ON=C(SC)C(=O)N(C)C | inactive | 
COP(=O)(NC(C)=O)SC (configuration not stated) | inactive | 
